WRN inhibitor: inhibitors of human WRN helicase. Q14191. WRN helicase unwinding, fluorescent forked duplex, kinetic. Potency, µM (doses to about 114 µM), without a hit: at the top dose activity change, negative = inhibition, hits mostly inhibitors. actives 0.46% (n = 360,000); further: on the % scale 0 is the no-effect control and ±100 the full control effect; nearly all actives have a fitted effect of over 55% in size
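Enzyme (20 nM final) and test compound sit together 15 min at room temperature before substrate addition. Substrate is a single-forked duplex oligonucleotide (100 nM) labelled with fluorophore and quencher, with 2 mM ATP; helicase unwinding raises red fluorescence, read kinetically.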
Pol eta inh-1: DNA polymerase eta (human) inhibition; Q9Y253; recombinant Pol eta, fluorescent DNA replication assay; Potency, µM (titrated, usually from 114 µM), without a hit: top-dose activity change, negative = inhibition, usual class: inhibitors; actives 1.2% (n = 390,000); further: on the % scale 0 is the no-effect control and ±100 the full control effect
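Pol eta (10 nM) was preincubated with compounds for 15 min at room temperature, after which fluorescent replication substrate (50 nM final) was added to start the reaction. Fluorescence was read kinetically at 0 and 10 min.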
Pol kappa inh-1: blocks human DNA polymerase kappa activity; Q9UBT6; purified Pol kappa, fluorescent DNA synthesis assay, 10 min; Potency, µM (doses to about 107 µM), for the others: top-dose activity, negative = inhibition, most hits filed as inhibitors; actives 0.53% (n = 400,000); AID 588579; further: on the % scale 0 is the no-effect control and ±100 the full control effect
Target sequence (Q9UBT6 whole entry, looked up): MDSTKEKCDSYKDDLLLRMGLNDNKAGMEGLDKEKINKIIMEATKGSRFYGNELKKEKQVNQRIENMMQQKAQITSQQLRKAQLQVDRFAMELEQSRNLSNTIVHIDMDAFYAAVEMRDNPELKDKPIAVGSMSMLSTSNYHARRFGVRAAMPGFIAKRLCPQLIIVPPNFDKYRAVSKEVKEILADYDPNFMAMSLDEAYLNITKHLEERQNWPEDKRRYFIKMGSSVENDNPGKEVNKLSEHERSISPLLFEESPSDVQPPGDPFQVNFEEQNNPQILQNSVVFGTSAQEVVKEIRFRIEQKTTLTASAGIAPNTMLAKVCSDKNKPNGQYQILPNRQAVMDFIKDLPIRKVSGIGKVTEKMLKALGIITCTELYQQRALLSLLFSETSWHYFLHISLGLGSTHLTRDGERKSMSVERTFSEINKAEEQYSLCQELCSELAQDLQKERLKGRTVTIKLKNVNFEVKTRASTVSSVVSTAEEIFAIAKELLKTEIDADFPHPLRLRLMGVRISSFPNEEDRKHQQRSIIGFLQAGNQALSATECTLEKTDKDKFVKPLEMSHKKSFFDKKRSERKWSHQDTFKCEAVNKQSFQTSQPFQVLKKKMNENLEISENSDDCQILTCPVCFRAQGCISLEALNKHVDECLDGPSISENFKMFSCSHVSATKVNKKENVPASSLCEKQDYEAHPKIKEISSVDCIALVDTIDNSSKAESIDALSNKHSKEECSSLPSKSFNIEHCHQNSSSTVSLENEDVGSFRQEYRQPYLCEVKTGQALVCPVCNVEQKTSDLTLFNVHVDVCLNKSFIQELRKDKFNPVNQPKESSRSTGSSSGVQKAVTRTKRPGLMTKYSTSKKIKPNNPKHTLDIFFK
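Fluorescent qHTS in 1536-well format: enzyme (10 nM) and compound sat 15 min at room temperature before 50 nM substrate (final) was added. Signal taken at 0 and 10 min; no-enzyme buffer wells were negative controls.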
POLB inh: inhibitors of human DNA polymerase beta | P06746 | Pol beta primer extension/strand displacement, fluorescence kinetic | Potency, µM (doses to about 114 µM), for inactives: at the highest dose activity change, negative = inhibition, hits mostly inhibitors | actives 1.3% (n = 340,000) | AID 485314; further: on the % scale 0 is the no-effect control and ±100 the full control effect
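Curves were derived by four-parameter Hill fits of normalized qHTS data. The kinetic fluorescent primer-extension read was taken at 0 and 10 min after 50 nM substrate, following a 15 min room-temperature preincubation of 10 nM enzyme with compounds.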
Pol iota inh: DNA polymerase iota (human) inhibition | Q9UNA4 | Pol iota fluorescent replication assay, 10 min | Potency, µM (top dose mostly 115 µM), inactives show top-dose activity, negative = inhibition, most hits filed as inhibitors | actives 1% (n = 390,000) | AID 588590
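Fluorescent replication assay read twice, at 0 min and 10 min after adding 50 nM (final) substrate. Enzyme (10 nM) and compounds were first incubated 15 min at room temperature; enzyme-free buffer wells were negative controls.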
TbPGK inh: TbPGK inhibition, hit validation; shares compounds with Pol kappa inh-1; TbPGK coupled GAPDH assay, Kinase-Glo luminescence; Potency, µM (top dose mostly 57.5 µM), without a hit: at the highest dose activity change, negative = inhibition, most hits filed as inhibitors; actives 79% (n = 500); AID 686980; further: on the % scale 0 is the no-effect control and ±100 the full control effect; nearly all actives have a fitted effect of over 65% in size
Pol iota confirm: Inhibitors of human DNA polymerase iota, confirmation | Potency, µM, hits mostly inhibitors | shares compounds with Pol kappa inh-1 | actives 77% (n = 1,500) | Pol iota primer extension, TAMRA/BHQ fluorescence
Pol kappa inh-2: Pol kappa (human) inhibition, cherry-pick confirmation; shares compounds with Pol eta inh-1; purified Pol-kappa, fluorescent strand-displacement substrate; Potency, µM, hits mostly inhibitors; actives 76% (n = 920)
Pol eta inh-2: confirmation of human DNA polymerase eta inhibitors. shares compounds with Pol eta inh-1. AID 720502. Pol eta primer extension, TAMRA/BHQ fluorescence, 10 min. actives 64% (n = 2,600). Potency, µM, hits mostly inhibitors
Active calls of the source: *; ? = inconclusive; nt = not tested or not shown; [ ] = dose if it differs, or a comment. An excerpt weighted towards active compounds, which were near 2.3% of everything screened. The call rests on the fitted dose curve; in most records, active means well fitted curve in the direction sought with a large enough effect; inconclusive means small, poorly fitted or top-dose-only effect, or another doubt; inactive means no such curve, though single readings can be large; an effect the other way counts as inactive or inconclusive. Potency means the concentration at half of the fitted maximal effect.

SMILES | WRN inhibitor | Pol eta inh-1 | Pol kappa inh-1 | POLB inh | Pol iota inh | Pol iota confirm | Pol eta inh-2 | others
COc1cc(C(=O)O[C@@H]2CC3CC[C@]2(C)C3(C)C)ccc1O | nt | nt | -3.5%[60.1 µM] | nt | nt | nt | nt
CCn1cc(C(=O)O)c(=O)c2cc(F)c(N/N=C/c3ccccc3)cc21 | -31.8% | 2.51µM* | -25.7% | ? | ? | 84.4* | 2.69*
CCOC(=O)CN1C(=O)S/C(=C\c2ccc(-c3ccc(C(=O)O)c(Cl)c3)o2)C1=O | -11.9%[11.6 µM] | 10µM* | 39.8µM* | ? | 20µM* | ? | 30.1* | Pol kappa inh-2=16.8*
COc1cc(OC)c(OC)cc1/C=C1\Oc2cc(OCC(=O)N3Cc4ccccc4C[C@H]3C(=O)O)ccc2C1=O | ? | 22.4µM* | 79.4µM* | ? | ? | 26.7* | 21.3*
Cc1c(CN2CCCC(C)C2)c(O)n(CCO)c(=O)c1C#N (centres undefined) | -22.7% | -13.0% | -3.6% | ? | 107.9% | nt | nt
COc1cc2cc(Oc3ccc4ccc(=O)oc4c3)c(=O)oc2cc1OC1OC(COC(=O)CC(C)(O)CC(=O)O)C(O)C(O)C1O (centres undefined) | -15.0%[11.6 µM] | 35.5µM* | ? | ? | 50.1µM* | 67* | 47.8*
Cc1cc(SCC(=O)Nc2ccc3[nH]c(=O)[nH]c3c2)nc2ccccc12 | ? | 39.8µM* | -3.8% | nt | ? | 59.7* | nt | Pol kappa inh-2=?
CCCOC(=O)N1CCN(/[N+]([O-])=N/Oc2ccc([N+](=O)[O-])cc2[N+](=O)[O-])CC1 | nt | nt | -8.3% | nt | ? | nt | nt
c1cc(C2CCCCC2)ccc1Oc1nc(N2CCOCC2)nc(N2CCOCC2)n1 | -1.8% | 4.9% | -7.0% | 22.6% | 2.9% | nt | nt
C/C(N)=C(/C#N)C(=O)CSc1nc2ccccc2c(=O)n1Cc1ccc(F)cc1 | -17.5%[11.6 µM] | 20µM* | 79.4µM* | 7.94µM* | 11.2µM* | 42.3* | 47.8* | Pol kappa inh-2=37.7*
Cc1ccccc1CNC(=O)c1oc2c(c1C)-c1nn(Cc3ccc(Cl)cc3)cc1CC2 | nt | -14.2% | 4.6% | -5.2% | -0.2% | nt | nt
O=C(NCc1ccc(F)cc1)C1CCN(C(=O)c2ccc(-n3ccc4ccccc43)s2)CC1 | nt | -21.6% | -44.2% | -29.7% | ? | nt | nt
CO[C@H]1/C=C\O[C@@]2(C)Oc3c(C)c(O)c4c(O)c(c(C=NN5CCN(C6CCCC6)CC5)c(O)c4c3C2=O)NC(=O)C(C)=CC=C[C@H](C)[C@H](O)[C@@H](C)[C@@H](O)[C@@H](C)[C@H](OC(C)=O)[C@H]1C | nt | nt | -14.8% | nt | 5.5% | nt | nt
N#CCSc1ccccc1NC(=O)COc1ccc(-c2nnco2)cc1 | -3.0% | -22.1% | -4.3% | nt | 37.7% | nt | nt
CC(C)C[C@H](N)C(=O)N[C@H](C(=O)N[C@H](C(=O)N[C@@H](Cc1ccc(O)cc1)C(=O)N1CCC[C@H]1C(=O)N[C@@H](Cc1c[nH]c2ccccc12)C(=O)N[C@H](C(=O)N[C@@H](CCC(N)=O)C(=O)N[C@@H](CCCN=C(N)N)C(=O)O)[C@@H](C)O)C(C)C)C(C)C | nt | nt | 1.0%[19.4 µM] | nt | nt | nt | nt
Cc1nn(-c2ccccc2)c(Cl)c1/C=N/Nc1ccc(S(=O)(=O)Nc2ccccc2C(=O)O)cc1[N+](=O)[O-] | ? | 35.5µM* | ? | 44.7µM* | 39.8µM* | ? | 42.6* | Pol kappa inh-2=23.8*
COc1ccc(N=Cc2c(O)n(-c3ccc(OC)cc3)c(=O)c3ccccc23)cc1 | -35.9% | 12.9% | -17.0% | -0.3% | -15.8% | nt | nt
O=C(O)CCCCCN1C(=O)/C(=C\c2ccncc2)SC1=S | -8.9% | -15.1% | -9.6% | 1.3% | ? | nt | nt
C=CCOc1ccc(C=NNc2ccc(S(=O)(=O)Nc3ccccc3C(=O)O)cc2[N+](=O)[O-])cc1OC | 50.1µM* | ? | ? | nt | 14.1µM* | 18.9* | 84.9* | TbPGK inh=5.17µM*;Pol kappa inh-2=?
O=C(O)C1=CCC=CC1C(=O)O (centres undefined) | ? | 5.01µM* | nt | nt | nt | 21.2* | 15.1* | TbPGK inh=3.26µM*
O=S(=O)(c1ccc(Cl)cc1)N1CCN(c2nc(-c3ccc(F)cc3)nc3cc(Cl)ccc23)CC1 | nt | nt | 12.8% | nt | 18.3% | nt | nt

Bioassay records (PubChem)
